# Results as given in PubChem BioAssay AID1259415 (National Center for Advancing Translational Sciences (NCATS), 2018).
# Values joined by “and” are separate entries in the source; they are usually repeats but may differ in a detail not shown here. Equal values may be shown once. The whole screen tested about 410,000 compounds, of which about 18,000 (4.4%) were called active. Another 7% or so got no clear call; they are omitted. Rule as the data show it: active = activity change below about -60%; inconclusive = no clear call, values can overlap the other calls; inactive = above about -39%. The list comes from a sample in which actives are over-represented; it also holds similar structures and randomly drawn compounds. More than one record can exist for a structure, and the calls need not agree.
# Test: qHTS Assay for inhibitors of the human cytomegalovirus (HCMV)
# Settings: HFF cells, HCMV-luciferase reporter, 72 h; at 57.5 µM; stronger effect = lower value
# Excerpt: NCGC Assay Overview: Infection with human cytomegalovirus (HCMV) continues to pose significant threats for pregnant women and immunocompromised hosts. HCMV causes serious morbidity and mortality in transplant recipients, and congenital HCMV is the leading infectious cause of mental retardation and deafness in children. In the 1990s, the annual costs associated with the disease burden of congenital CMV were estimated at around $2 billion. A HCMV vaccine is not available yet and HCMV therapies result in intolerable side effects and emergence of drug resistant viruses. […] Towards this goal we have developed and characterized a luciferase HCMV reporter that was initially used in 96 well plates and then optimized to 1536-well plates for utilization in screening of the MLSMR collection, the NGCG diversity collection and the NCGC Pharmaceutical Collection of approved and investigational drugs.
# NCGC Assay Protocol Summary:
# This is a cell-based assay for HCMV inhibition in HFFs cells. The screening used 2 compound doses and the HCMV-luciferase at MOI of 1 PFU/cell. Cells were treated and infected with HCMV. At 72 h post infection cell lysates were collected and luciferase activity was determined using the Glomax-Multi + Detection System (Promega, Madison, WI). Data were normalized to the controls for basal activity (buffer only) and known HCMV inhibitors Salinmoycin.
# 1536-well assay protocol for the assay:
# (1) Add 3 ul CMV/HFF cell culture. 1000 cells/well in DMEM nirmal media.
# (2) Incubate 16 hr at 37C.
# (3) Add 23 nl control compound, 10uM of Salinomycin.
# (4) Add 23 nl compounds in DMSO solution.
# (5) Add 3 ul CMV suspension. Final 1 puf/ul, Virus stock 2000pfu/ul
# (6) Incubate 72 hrs at 37C.
# (7) Add 4 ul OneGlo Luc Reagent.
# (8) Incubate 5 min at room temperature.
# % is scaled to controls: 0 for no effect and ±100 for the full control effect.
row,SMILES,"activity change, negative = inhibition"
1,Cc1ccc(C)c2sc(NC(=O)c3ccc(S(=O)(=O)N4CCCC4)cc3)nc12,37.4% (inactive)
2,CCOc1cc(-c2noc(CCC(=O)N3CCOCC3)n2)ccc1OC,2.89% (inactive)
3,COc1ccc(-c2noc(CCCC(=O)NC3CCCC3)n2)cc1OC,-17% (inactive)
4,Cc1cccc(N2CCN(C(=O)CCSCc3ccccc3F)CC2)c1C,11.2% (inactive)
5,CCCCCn1c(=O)[nH]c2cc(C(=O)NCCCN3CCCCC3C)ccc2c1=O (stereo not drawn),-19.8% (inactive)
6,Cc1cccc(OCC(=O)N(Cc2ccc(C(C)C)cc2)Cc2ccco2)c1C,-2.95% (inactive)
7,CCOc1ccc(S(=O)(=O)N(CC(=O)NCCSCc2ccc(C)cc2)c2ccccc2)cc1,21.6% (inactive)
8,CC1CCC(C(C)C)C(=O)/C1=C\c1ccc(NC(=O)CCC(=O)O)cc1 (stereo not drawn),-26.4% (inactive)
9,COc1ccc([N+](=O)[O-])cc1NCC(=O)c1ccc(C)cc1,23.3% (inactive)
10,C[C@H]1CN([C@@H](C)CO)C(=O)CCCn2cc(nn2)CO[C@@H]1CN(C)S(=O)(=O)c1ccccc1C#N,-5.79% (inactive)
11,O=c1[nH]c2ccccc2n1C1CCN(CCOc2ccccc2)CC1,-29.7% (inactive)
12,CC(C)CNc1ncnc2c1nnn2C,-27.2% (inactive)
13,Cc1ccc(F)cc1S(=O)(=O)N1CCC(c2nc3ccccc3s2)CC1,-23.3% (inactive)
14,COc1ccc(OC)c(CCNC(=O)CCCn2c(=O)c3cccn3c3cccnc32)c1,6.58% (inactive)
15,CCOc1ccc(C(=O)c2cn(Cc3ccccc3OC)c3ccc(F)cc3c2=O)cc1,-39% (inactive)
16,O=C(NCc1ccccc1Cl)C1CCN(c2ncnc3c2nc2n3CCCCC2)CC1,0% (inactive) and -68.9% (active)
17,COc1ccc(N(C)C(=O)C2CCN(S(=O)(=O)c3cc(Br)cc4c3N(C(C)=O)CC4)CC2)cc1,8.13% (inactive)
18,Cc1ccc(S(=O)(=O)N2CCc3cc(C(=O)Nc4ccc(Cl)cc4C)ccc32)cc1,0.154% (inactive)
19,O=C(CC(n1cncn1)C(Cl)(Cl)Cl)c1ccc([N+](=O)[O-])cc1 (stereo not drawn),-0.398% (inactive)
20,O=C(/C=C/c1ccccc1)Nc1cc(-c2nc3cc(Cl)ccc3o2)ccc1Cl,88.6% (inactive)
21,Cc1cccc(-n2ncc(C(=O)N3CCN(c4ccc(Cl)cc4)CC3)c2C2CCN(C(=O)OC(C)(C)C)CC2)c1,0% (inactive)

row,SMILES,"activity change, negative = inhibition"
1,CCOc1ccc(C(CC(=O)O)NC(=O)COc2ccccc2)cc1 (stereo not drawn),36.3% (inactive)
2,COc1ccccc1-c1cc2nc(C)c(CCC(=O)NC3CCCCC3)c(C)n2n1,-7.07% (inactive)
3,CCn1c(=O)c(=O)n(CC)c2cc(N3CCCCC3)c(NC(=O)c3ccc(Cl)cc3)cc21,-11.3% (inactive)
4,Cc1cc(NC(=O)CCC(=O)N(CC(=O)NCC2CCCO2)c2ccccc2)no1 (stereo not drawn),-24.8% (inactive)
5,COc1ccc(-c2noc(-c3ccc(N4CCN(c5ccccc5)CC4)c([N+](=O)[O-])c3)n2)cc1OC,14.1% (inactive)
6,COc1ccc(N2CCN(Cc3nc4c(c(=O)[nH]c(=O)n4C)n3Cc3ccc(Cl)cc3)CC2)cc1,-12.8% (inactive)
7,CC(C)Cn1c(N)c(C(=O)COC(=O)CN2C(=O)C3CC=CCC3C2=O)c(=O)n(C)c1=O (stereo not drawn),-31.7% (inactive)
8,CCOC(=O)c1c(NC(=O)/C(C#N)=C/c2ccccc2)sc2c1CCC2,2.23% (inactive)
9,CCOC(=O)/C=C/C(=O)OCC(=O)NC(c1ccccc1)c1ccccc1,-66.5% (active)
10,CSc1nc2ccc(C)cc2c(=O)n1-c1cccnc1,-87.3% (active)
11,Cc1cc(C)c(NC(=O)CCc2c(C)nc3c(c(C)nn3C(C)(C)C)c2C)c(C)c1,3.32% (inactive)
12,CC(C)(CNC(=O)Cc1ccc(Cl)cc1Cl)N1CCOCC1,-8.38% (inactive)
13,COc1ccc(CNC(=O)Cn2nnc(-c3ccccc3F)n2)cc1,-0.694% (inactive)
14,O=C(NC1CCCCC1)N1Cc2cc(N3CCCCC3)ccc2-n2nncc2C1,40.9% (inactive)
15,N#Cc1cccc(NC(=O)C2CCCN(C(=O)c3ccc(Cl)cc3)C2)c1 (stereo not drawn),-66% (active)
16,Cn1cc(C(=O)c2ccc(Cl)cc2Cl)cc1C(=O)NN,-23.5% (inactive)
17,Cc1cccc(-c2nnc(SCC(=O)N3CCCc4ccccc43)o2)c1,-13.3% (inactive)
18,CC(C)(C)c1cc[n+](-c2[nH]c(=O)sc2/C=N/N=C(\[O-])c2ccccc2)cc1,-35.8% (inactive)
19,CC(C)(C)C(=O)CCN1C(=O)C2(OCCO2)c2ccccc21,1.52% (inactive)
20,CSc1ccc(CCNC(=O)C2CCN(c3nnc(-n4cccc4)s3)CC2)cc1,-19.1% (inactive)
21,COc1ccc(Sc2ccc(NC(=O)c3cccc(Cl)c3)cc2C#N)cc1,-22.8% (inactive)

row,SMILES,"activity change, negative = inhibition"
1,CCCN1CCN(CCCNC(=O)Cn2nc(CC)n3c(cc4occc43)c2=O)CC1,35.8% (inactive)
2,COC(=O)CC(=O)N1CCN(c2ccc(Cl)c(Cl)c2)CC1,-31.5% (inactive)
3,CNC(=O)/C(C#N)=C/c1c(F)cccc1Cl,-80.3% (active)
4,Cc1ccc(-n2nnnc2CNC(=O)c2ccccc2C)cc1C,-15.5% (inactive)
5,C[C@H]1CN([C@@H](C)CO)C(=O)CCCn2nncc2CO[C@@H]1CN(C)C(=O)Nc1ccc(N2CCN(C)CC2)cc1,-20.2% (inactive)
6,Cc1noc(/C=C/c2ccco2)c1S(=O)(=O)N1CCC(C(=O)N2CCc3ccccc32)CC1,47.1% (inactive)
7,COCCNS(=O)(=O)c1cc(-c2nn3c(C)nnc3c3ccccc23)ccc1C,6.92% (inactive)
8,COc1ccccc1CNC(=O)CCn1c(=O)c2ccccc2n(CC(=O)Nc2cccc(Cl)c2)c1=O,-39.6% (inactive)
9,O=C(NCCc1ccc(F)cc1)c1ccc2nccnc2c1,104% (inactive)
10,CCN(CC)S(=O)(=O)c1ccc2c(c1)nc(CN(C)C(=O)Nc1ccc(Cl)cc1)n2C,9.69% (inactive)
11,Cc1nn2c(=O)cc(COC(=O)c3ccccc3NC(=O)COc3ccccc3C)nc2s1,31.1% (inactive)
12,O=C(NC(Cc1ccccc1)C(=O)O)/C(=C\c1ccccc1)NC(=O)c1ccco1 (stereo not drawn),54.3% (inactive)
13,CC1=CC(=C(C#N)c2nc3ccccc3s2)C=C(C)N1c1ccc(F)cc1F,-64.6% (active)
14,O=C1CCC[C@H]2[C@@H](Cc3ccccc3)[C@@H](NS(=O)(=O)c3ccc([N+](=O)[O-])cc3[N+](=O)[O-])CC[C@]23CCCN13,-34.8% (inactive)
15,COc1ccc(OC)c(Cc2cnc3nc(N)nc(N)c3c2C)c1,-98.1% (active)
16,N#Cc1ccc(CC(O)c2nc(C(=O)Nc3ccccc3)cs2)cc1 (stereo not drawn),-100% (active)
17,O=C1[C@@H]2C(Cc3ccc(O)cc3)NC3(C(=O)Nc4ccc(F)cc43)[C@@H]2C(=O)N1c1ccc(F)cc1 (stereo partly drawn),5.54% (inactive)
18,COc1cc(NC(=O)c2cncc(-c3ccc(C#N)cc3)c2)cc(C(=O)Nc2cccc(C(F)(F)F)c2)c1,-78.9% (active) and -65.8% (active)
19,COc1ccccc1-c1cc(C(F)(F)F)nc(S(=O)(=O)CCCC(=O)Nc2cc(C)ccc2O)n1,7.44% (inactive)
20,Cc1cc(OC(C)C(=O)Nc2sc3c(c2C(N)=O)CCCC3)ccc1Cl (stereo not drawn),-5.13% (inactive)
21,COc1cccc2c(C)c(C(=O)O)[nH]c12,-2.81% (inactive)

row,SMILES,"activity change, negative = inhibition"
1,CC1(C(=O)NCc2cccc3ccccc23)CCN1Cc1ccc(-c2ccccc2)o1 (stereo not drawn),-20.5% (inactive)
2,O=C(Nc1ccccc1N1CCCCC1)c1ccc2nccnc2c1,-62.2% (active)
3,COc1ccc(C)cc1-n1c(-c2ccc(C)cc2)cc2c1CC(C)(C)CC2=O,5.24% (inactive)
4,COc1ccccc1NC(=O)COc1ccc(C(=O)OCC(=O)N(C(C)C)C(C)C)cc1OC,-9.98% (inactive)
5,CSCCC(c1nnnn1C(C)(C)C)N1CCC(n2c(=O)[nH]c3ccccc32)CC1 (stereo not drawn),-37.7% (inactive)
6,CN(C)c1ccc(NC(=O)CSc2nc(-c3ccco3)cc(C(F)(F)F)n2)cc1,13.1% (inactive)
7,Cc1cccc2cc3c(N)c(C(=O)N4CCCc5ccccc54)sc3nc12,-66.1% (active)
8,Cc1ccc(C(=O)CC2(O)C(=O)N(CCc3ccccc3)c3ccc(Br)cc32)cc1 (stereo not drawn),-97.7% (active)
9,Cc1ccsc1C(=O)OCC(=O)c1cc(C)n(CC2CCCO2)c1C (stereo not drawn),-75.9% (active)
10,Cc1cccc(-n2ncc(Cl)c(Cl)c2=O)c1,-104% (active)
11,CCn1c(=O)c(=O)n(CC)c2cc(N3CCCCC3)c(NC(=O)c3cccc(F)c3)cc21,-12.9% (inactive)
12,CCCN(CCC)CCCNC(=O)CNC(=O)c1nn(-c2ccc(OC)cc2)c(=O)c2ccccc12,-0.192% (inactive)
13,Cc1ccc(C(=O)Nc2ccc(OCc3cc(=O)n4c5c(sc4n3)CCCC5)cc2)cc1,7.24% (inactive)
14,CCOC(=O)CN1C(=O)C(O)(CC(=O)c2ccccn2)c2ccccc21 (stereo not drawn),12.1% (inactive)
15,CC1CCN(C(=O)c2ccc(S(=O)(=O)Cc3cc(F)ccc3F)c([N+](=O)[O-])c2)CC1,-83.1% (active)
16,COc1cc(NC(=O)C2=CC(c3ccc(C)cc3)=NS(=O)(=O)N2C)cc(OC)c1OC,8.94% (inactive)
17,COc1ccc2c(c1)C(=C(C#N)C#N)C(=O)N2CCc1ccccc1,32.5% (inactive)
18,CCOc1ccc(CNCc2c(C(=O)O)c(C)n(Cc3cccc(OC)c3)c2C)cc1OC,-14.2% (inactive)
19,O=C(NCc1ccccc1)C1=C[C@@H](C2CCCCC2)C[C@@H](OCc2ccc(CO)cc2)O1,-86.3% (active)
20,COC(=O)c1ccc(C)c(NC(=O)Cn2c(C)csc2=O)c1,0.424% (inactive)
